Test results taken from PubChem BioAssay (NCATS).
Records with an inconclusive call do not appear. Calls of active or inactive are those of the source. The call rests on the fitted dose curve; in most records, active means well fitted curve in the direction sought with a large enough effect; inconclusive means small, poorly fitted or top-dose-only effect, or another doubt; inactive means no such curve, though single readings can be large; an effect the other way counts as inactive or inconclusive.

What was measured:
[1] = molecular target: Aldehyde dehydrogenase, mitochondrial (Homo sapiens) (UniProt P05091); test: qHTS for Inhibitors of the Aldehyde Dehydrogenase Family (ALDH2) Primary screen (AID 2061308);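 further: plate controls were vehicle for no effect and reference inhibitor for full effect; nearly all actives have a fitted effect of over 55% in size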
[2] = molecular target: Retinaldehyde dehydrogenase 3 (Homo sapiens) (UniProt P47895); test: qHTS for Inhibitors of the Aldehyde Dehydrogenase Family (ALDH1A3) Primary screen (AID 2061315);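 further: plate controls were DMSO vehicle for no effect and reference inhibitor for full effect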
[3] = molecular target: Aldehyde dehydrogenase 1A1 (Homo sapiens) (UniProt P00352); test: qHTS for Inhibitors of the Aldehyde Dehydrogenase Family (ALDH1A1) Confirmatory screens (AID 2061316); further: nearly all actives have a fitted effect of over 65% in size; further: potency means the concentration at half of the fitted maximal effect
[4] = BET inhibitor-based combinations targeting novel dependencies in MECOM-rearranged (r) AML: SET-2 cell line (AID 2202231); settings: SET-2 AML cells viability, CellTiter-Glo luminescence, 48 h; viability: active compounds read low, concentration not given here; further: nearly all actives have a fitted effect of over 35% in size; further: potency means the concentration at half of the fitted maximal effect;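 on viability: plate controls were DMSO treated cells for no effect and wells without cells for full effect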
Method in brief: (§1)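 Readout: CellTiter-Glo luminescence. Exposure: 48 h, 11 concentrations, 500 cells/well. Metric: AUC and within-line Z-AUC after DMSO/empty-well normalization.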

[5] = BET inhibitor-based combinations targeting novel dependencies in MECOM-rearranged (r) AML: OCI-AML3 cell line (AID 2202232); settings: Potency: OCI-AML3 viability; further: nearly all actives have a fitted effect of over 35% in size; further: potency means the concentration at half of the fitted maximal effect
Method in brief: as §1

[6] = BET inhibitor-based combinations targeting novel dependencies in MECOM-rearranged (r) AML: MV-4-11 cell line (AID 2202233); further: nearly all actives have a fitted effect of over 45% in size; further: potency means the concentration at half of the fitted maximal effect
Method in brief: (§2)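 Seeding density was 500 cells/well, and drug exposure lasted 48 hr under standard culture conditions. Read-out used CellTiter-Glo reagent with a 15 min room-temperature incubation before luminescence measurement; AUC and Z-AUC summarize the normalized responses.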

[7] = BET inhibitor-based combinations targeting novel dependencies in MECOM-rearranged (r) AML: HNT-34 cell line (AID 2202234); further: nearly all actives have a fitted effect of over 35% in size; further: potency means the concentration at half of the fitted maximal effect
Method in brief: as §2

[8] = BET inhibitor-based combinations targeting novel dependencies in MECOM-rearranged (r) AML: UCSD-AML1 cell line (AID 2202235); further: nearly all actives have a fitted effect of over 40% in size; further: potency means the concentration at half of the fitted maximal effect
Method in brief: as §2

[9] = BET inhibitor-based combinations targeting novel dependencies in MECOM-rearranged (r) AML: AML-191 cell line (AID 2202236; further: nearly all actives have a fitted effect of over 35% in size; further: potency means the concentration at half of the fitted maximal effect)
Method in brief: as §1

[10] = BET inhibitor-based combinations targeting novel dependencies in MECOM-rearranged (r) AML: AML-194 cell line (AID 2202237; further: nearly all actives have a fitted effect of over 40% in size; further: potency means the concentration at half of the fitted maximal effect)
Method in brief: as §1

O=C(CNC(=O)c1cccc2ccccc12)OC(C(=O)Nc1cc(C(F)(F)F)ccc1Cl)c1ccccc1 (stereo unspecified)
inactive: Potency [1] | Potency [2]

NC(=O)C1CCN(c2ncc(Br)s2)CC1
inactive: Potency [1] | Potency [2]
active: Potency [3] 4.49 µM

CCC(=O)Nc1ccc(OCc2cc(C3Nc4ccccc4C(=O)N3Cc3ccccc3)ccc2OC)cc1 (stereo unspecified)
inactive: Potency [1] | Potency [2] | Potency [3]

Cc1cc(-c2nc3cc(F)ccc3s2)ccc1NC(=O)[C@@H](N)CCCCN
inactive: Potency [1] | Potency [2]
active: Potency [4] 13.2 µM | Potency [5] 14.8 µM | Potency [6] 13.2 µM | Potency [7] 8.33 µM | Potency [8] 14.8 µM | Potency [9] 16.6 µM | Potency [10] 16.6 µM

C[C@H]1[C@H](C)CC[C@]2(C(=O)O)CC[C@]3(C)C(=CC[C@@H]4[C@@]5(C)C[C@@H](O)[C@H](O)[C@@](C)(CO)[C@@H]5CC[C@]43C)[C@H]12
inactive: Potency [1] | Potency [2] | viability [4] 104% | Potency [5] | Potency [6] | Potency [7] | Potency [9] | Potency [10]

CCCNC(=O)[C@H]1O[C@@H]1C(=O)N[C@H](C(=O)N1CCC[C@H]1C(=O)OC)C(C)CC (stereo partly specified)
active: Potency [4] 26.3 µM | Potency [5] 2.09 µM | Potency [6] 8.33 µM | Potency [7] 23.5 µM | Potency [10] 10.5 µM
inactive: Potency [1] | Potency [2]

COc1cc2ncnc(Nc3cccc(Cl)c3F)c2cc1OC(=O)N1CCN(C)C[C@H]1C
inactive: Potency [1] | Potency [2] | viability [4] 103% | Potency [8] | Potency [9] | Potency [10]
active: Potency [5] 13.2 µM | Potency [6] 13.2 µM | Potency [7] 16.6 µM
